Test results published in article PMC5540273 (PLoS ONE, 2017).

test system: FLT3; settings: concentration: 1 μM, replicates: in singlicate; n = 1
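Further: KINOMEscan kinase panel screen.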

With `O=C(Nc1cccc(-c2nn3ccccc3c2-c2ccnc(Nc3cccc(F)c3)n2)c1)c1c(F)ccc(F)c1Cl` [GSK357952] as the compound, how does the “%Inh” value read?
The value was 51%.

With `O=C(Nc1ccccc1F)NC1CCN(c2ccnc(Nc3ccc(F)cc3)n2)CC1` [GSK1379800] as the compound, how does the “%Inh” value read?
The value was 0%.

`O=c1[nH]cc(-c2ccc(N3CCOCC3)cc2)c2sc(-c3cn[nH]c3)cc12` [GSK2276055] was tested. Which “%Inh” value did it give?
The value was 0%.

For `COc1cccc(C(=O)Nc2cccc(Oc3ccc4nc(NC(=O)C5CC5)cn4n3)c2)c1`, which “%Inh” value is on record?
The value was 89%.

How did the “%Inh” value turn out when `O=C(Nc1cccc(Oc2ccc3nc(NC(=O)C4CC4)cn3n2)c1)c1ccccc1C(F)(F)F` was run?
The value was 20%.

How did the “%Inh” value turn out when `NCCCC(NC(=O)c1cc(Br)c(-c2ccnc3[nH]ccc23)s1)c1ccccc1.O=C(O)C(F)(F)F.O=C(O)C(F)(F)F` (centres unmarked) [GSK1287544] was run?
Its value is 83%.

For `COC(=O)Nc1nc2ccc(Oc3ccc(NC(=O)Nc4cc(C(F)(F)F)ccc4F)cc3)cc2n1C.Cl` [GW692089], which “%Inh” value is on record?
Its value is 99%.

`COc1cc(Nc2nccc(-c3c(-c4cccc(NC(=O)c5c(F)cccc5F)c4)nn4ncccc34)n2)cc(OC)c1OC` [GSK327238] was tested. Which “%Inh” value did it give?
Its value is 96.1%.

`CN1CCN(CCCNc2nccc(-c3c(-c4ccc(F)cc4)nn4cc(C(F)(F)F)ccc34)n2)CC1` [GW621581] was tested. Which “%Inh” value did it give?
The value was 0%.

How did the “%Inh” value turn out when `Cc1ccc(C)c(NC(=O)NC2CCN(c3ccnc(Nc4ccc(F)cc4)n3)C2)c1` (centres unmarked) [GSK1379720] was run?
The value was 0%.

With `Cc1cccc(Nc2nc(N[C@H]3CCNC3)ncc2C(N)=O)c1.Cl` [GSK2197149] as the compound, how does the “%Inh” value read?
The value was 80%.

Which “%Inh” value does the source give for `COc1ccc(Nc2nccc(NCCNC(=O)c3cc4ccccc4s3)n2)cc1` [GSK1379896] here?
Its value is 0%.

For `Nc1ncc(-c2cccnc2)c2scc(-c3ccc4c(c3)CCN4C(=O)Cc3ccccc3)c12` [GSK683281], which “%Inh” value is on record?
Its value is 83%.

Which “%Inh” value does the source give for `Cl.Cl.NCC(NC(=O)c1cc(-c2ccccc2)c(-c2ccnc3[nH]ccc23)s1)c1ccccc1` (centres unmarked) [GSK1321561] here?
Its value is 0%.

How did the “%Inh” value turn out when `Nc1ncc(-c2ccc3nccc(-c4ccncc4)c3c2)cc1S(=O)(=O)N1CCOCC1` [GSK1627798] was run?
The value was 0%.

How did the “%Inh” value turn out when `CCn1c(-c2nonc2N)nc2c(C#CC(C)(C)O)ncc(OCCCCN)c21.O=C(O)C(F)(F)F.O=C(O)C(F)(F)F` [GSK507274] was run?
The value was 0%.

Which “%Inh” value does the source give for `Nc1n[nH]c2cnc(-c3ccccc3)cc12` [SB-642124] here?
The value was 0%.

With `Cl.c1ccc(-c2ccc3c(Nc4ccc5[nH]ncc5c4)ccnc3c2)nc1` [GW440137] as the compound, how does the “%Inh” value read?
The value was 0%.

`Nc1ncnc2c1nc(-c1ccccc1)n2-c1ccccc1` [SKF-97293] was tested. Which “%Inh” value did it give?
The value was 20%.

For `Cn1cc(-c2ccc3c(c2)CCN3C(=O)Cc2cccc(Cl)c2)c2c(N)ncnc21` [GSK2606590], which “%Inh” value is on record?
The value was 91.8%.

How did the “%Inh” value turn out when `COc1cccc(-c2ccc3c(NC(=O)C4CC4)n[nH]c3n2)c1` [SB-710903] was run?
Its value is 0%.

Which “%Inh” value does the source give for `CC(=O)N1CCN(c2ccc(Nc3nccc(-c4sc(C(C)C)nc4-c4cccc(NS(=O)(=O)c5cccc(Cl)c5)c4)n3)cn2)CC1` [GSK1660437] here?
The value was 33%.

For `CC(C)(C)c1ccc2nccc(Nc3cccc(O)c3)c2c1` [GW856795], which “%Inh” value is on record?
Its value is 10%.

For `COc1cc2c(cc1OCCN1CCNCC1)ncc1c3ccc(C#N)cc3[nH]c21`, which “%Inh” value is on record?
Its value is 98.5%.

Which “%Inh” value does the source give for `O=C(Nc1cccc(-c2nn3ncccc3c2-c2ccnc(Nc3ccccc3)n2)c1)c1c(F)cccc1F` [GSK198271] here?
Its value is 72%.

test system: FLT4; settings: concentration: 1 μM, replicates: in singlicate; n = 1

`FC(F)(F)c1ccc(/C=C/c2cncnc2Nc2ccc3[nH]c(Cc4ccccc4)nc3c2)cc1` [GW709199] was tested. Which “%Inh” value did it give?
The value was 0%.

Which “%Inh” value does the source give for `CN(C)Cc1ccc(-c2ccc3c(Nc4ccc(Oc5ccccn5)cc4)ccnc3c2)o1` [GW567148] here?
The value was 21%.

Which “%Inh” value does the source give for `Cc1ccc(F)c(C(=O)Nc2cccc(-c3nn4ccccc4c3-c3ccnc(Nc4cccc(F)c4)n3)c2)c1F` [GSK361061] here?
The value was 82%.

With `Cc1occc1-c1ncc(OC[C@@H](N)Cc2c[nH]c3ccccc23)cc1-c1ccc2[nH]nc(C)c2c1.O=C(O)C(F)(F)F` [GSK682037] as the compound, how does the “%Inh” value read?
The value was 3%.

Which “%Inh” value does the source give for `CN(C)S(=O)(=O)c1cc(-c2ccc3nccc(-c4cccc(S(N)(=O)=O)c4)c3c2)cnc1N` [GSK1669921] here?
Its value is 1%.

Which “%Inh” value does the source give for `COCCOCCOc1cc2ncc3c4ccc(C#N)cc4[nH]c3c2cc1OC` here?
The value was 20%.

Which “%Inh” value does the source give for `COc1cccc(C2=C(Nc3ccc(Cl)c(C(=O)O)c3)C(=O)NC2=O)c1` [SB-390769] here?
The value was 47%.

`Oc1cc(Nc2ccnc3cc(I)ccc23)ccc1F` [GW552771] was tested. Which “%Inh” value did it give?
Its value is 45%.

With `Cc1ccc(S(=O)(=O)Nc2ccc(Nc3nccc(Nc4cccc5[nH]ncc45)n3)cc2)cc1` [GSK581271] as the compound, how does the “%Inh” value read?
Its value is 5%.

With `Cc1ccc(C(=O)N2CC[C@@H](O)C2)cc1-n1c(C)cc(OCc2ccc(F)cc2F)c(Br)c1=O` as the compound, how does the “%Inh” value read?
Its value is 0%.

`COC(=O)Nc1nc2cc(Oc3ccc(NC(=O)Nc4cc(C(F)(F)F)ccc4F)cn3)ccc2[nH]1.Cl.Cl` [GW681170] was tested. Which “%Inh” value did it give?
Its value is 79%.

`COc1cc(Nc2nccc(N3CCC(NC(=O)c4cc5ccccc5s4)C3)n2)cc(OC)c1OC` (centres unmarked) [GSK1379760] was tested. Which “%Inh” value did it give?
The value was 26%.

How did the “%Inh” value turn out when `O=C(Nc1cccc(-c2nn3ccccc3c2-c2ccnc(Nc3cccc(F)c3)n2)c1)c1c(F)ccc(F)c1Cl` [GSK357952] was run?
Its value is 38%.

For `O=C(Nc1ccccc1F)NC1CCN(c2ccnc(Nc3ccc(F)cc3)n2)CC1` [GSK1379800], which “%Inh” value is on record?
Its value is 0%.

For `O=c1[nH]cc(-c2ccc(N3CCOCC3)cc2)c2sc(-c3cn[nH]c3)cc12` [GSK2276055], which “%Inh” value is on record?
The value was 0%.

`COc1cccc(C(=O)Nc2cccc(Oc3ccc4nc(NC(=O)C5CC5)cn4n3)c2)c1` was tested. Which “%Inh” value did it give?
Its value is 100%.

Which “%Inh” value does the source give for `O=C(Nc1cccc(Oc2ccc3nc(NC(=O)C4CC4)cn3n2)c1)c1ccccc1C(F)(F)F` here?
The value was 99.9%.

How did the “%Inh” value turn out when `NCCCC(NC(=O)c1cc(Br)c(-c2ccnc3[nH]ccc23)s1)c1ccccc1.O=C(O)C(F)(F)F.O=C(O)C(F)(F)F` (centres unmarked) [GSK1287544] was run?
The value was 38%.

Which “%Inh” value does the source give for `COC(=O)Nc1nc2ccc(Oc3ccc(NC(=O)Nc4cc(C(F)(F)F)ccc4F)cc3)cc2n1C.Cl` [GW692089] here?
Its value is 87%.

Which “%Inh” value does the source give for `COc1cc(Nc2nccc(-c3c(-c4cccc(NC(=O)c5c(F)cccc5F)c4)nn4ncccc34)n2)cc(OC)c1OC` [GSK327238] here?
Its value is 99.8%.

`CN1CCN(CCCNc2nccc(-c3c(-c4ccc(F)cc4)nn4cc(C(F)(F)F)ccc34)n2)CC1` [GW621581] was tested. Which “%Inh” value did it give?
The value was 16%.

For `Cc1ccc(C)c(NC(=O)NC2CCN(c3ccnc(Nc4ccc(F)cc4)n3)C2)c1` (centres unmarked) [GSK1379720], which “%Inh” value is on record?
The value was 0%.

For `Cc1cccc(Nc2nc(N[C@H]3CCNC3)ncc2C(N)=O)c1.Cl` [GSK2197149], which “%Inh” value is on record?
The value was 9%.

`COc1ccc(Nc2nccc(NCCNC(=O)c3cc4ccccc4s3)n2)cc1` [GSK1379896] was tested. Which “%Inh” value did it give?
The value was 10%.

For `Nc1ncc(-c2cccnc2)c2scc(-c3ccc4c(c3)CCN4C(=O)Cc3ccccc3)c12` [GSK683281], which “%Inh” value is on record?
Its value is 35%.

For `Cl.Cl.NCC(NC(=O)c1cc(-c2ccccc2)c(-c2ccnc3[nH]ccc23)s1)c1ccccc1` (centres unmarked) [GSK1321561], which “%Inh” value is on record?
Its value is 2%.

For `Nc1ncc(-c2ccc3nccc(-c4ccncc4)c3c2)cc1S(=O)(=O)N1CCOCC1` [GSK1627798], which “%Inh” value is on record?
The value was 0%.

For `CCn1c(-c2nonc2N)nc2c(C#CC(C)(C)O)ncc(OCCCCN)c21.O=C(O)C(F)(F)F.O=C(O)C(F)(F)F` [GSK507274], which “%Inh” value is on record?
The value was 15%.

With `Nc1n[nH]c2cnc(-c3ccccc3)cc12` [SB-642124] as the compound, how does the “%Inh” value read?
Its value is 8%.

Which “%Inh” value does the source give for `Cl.c1ccc(-c2ccc3c(Nc4ccc5[nH]ncc5c4)ccnc3c2)nc1` [GW440137] here?
The value was 39%.

How did the “%Inh” value turn out when `Nc1ncnc2c1nc(-c1ccccc1)n2-c1ccccc1` [SKF-97293] was run?
The value was 0%.

How did the “%Inh” value turn out when `Cn1cc(-c2ccc3c(c2)CCN3C(=O)Cc2cccc(Cl)c2)c2c(N)ncnc21` [GSK2606590] was run?
The value was 45%.

Which “%Inh” value does the source give for `COc1cccc(-c2ccc3c(NC(=O)C4CC4)n[nH]c3n2)c1` [SB-710903] here?
Its value is 1%.

With `CC(=O)N1CCN(c2ccc(Nc3nccc(-c4sc(C(C)C)nc4-c4cccc(NS(=O)(=O)c5cccc(Cl)c5)c4)n3)cn2)CC1` [GSK1660437] as the compound, how does the “%Inh” value read?
Its value is 82%.

Which “%Inh” value does the source give for `CC(C)(C)c1ccc2nccc(Nc3cccc(O)c3)c2c1` [GW856795] here?
The value was 0%.

Which “%Inh” value does the source give for `COc1cc2c(cc1OCCN1CCNCC1)ncc1c3ccc(C#N)cc3[nH]c21` here?
Its value is 0%.

`O=C(Nc1cccc(-c2nn3ncccc3c2-c2ccnc(Nc3ccccc3)n2)c1)c1c(F)cccc1F` [GSK198271] was tested. Which “%Inh” value did it give?
Its value is 77%.
